Our source for the outcome and AC50 values is PubChem BioAssay AID2283131 (EPA ToxCast).

Inconclusive results are not listed. Calls of active or inactive are those of the source. The calls were made as follows: active = hit-call score of the fitted dose curve at least 0.9, where 1 is the maximum; inconclusive = response in the unintended direction; inactive = score below 0.9.

In this test the target is human Bruton's Tyrosine Kinase (BTK), BTK (gene 695) (UniProt Q06187). Nature of the test: NVS_ENZ_hBTK: NovaScreen (NVS) Enzymatic Assay for human Bruton's Tyrosine Kinase (BTK). The procedure:
NVS_ENZ_hBTK is a biochemical, single-readout assay that uses extracted gene-proteins in a cell-free assay. Measurements were taken 1 hour after chemical dosing in a 96-well plate.NVS_ENZ_hBTK is one of one assay component(s) measured or calculated from the NVS_ENZ_hBTK assay. It is designed to make measurements of enzyme activity, a form of enzyme reporter, as detected with fluorescence intensity signals by Fluorescence and electrophoretic mobility shift technology.Data from the assay component NVS_ENZ_hBTK was analyzed into 1 assay endpoint. This assay endpoint, NVS_ENZ_hBTK, was analyzed in the positive analysis fitting direction relative to DMSO as the negative control and baseline of activity. Using a type of enzyme reporter, loss-of-signal activity can be used to understand changes in the enzymatic activity as they relate to the gene BTK. Furthermore, this assay endpoint can be referred to as a primary readout, because this assay has produced multiple assay endpoints where this one serves a enzymatic activity function. To generalize the intended target to other relatable targets, this assay endpoint is annotated to the kinase intended target family, where the subfamily is non-receptor tyrosine kinase. […]

Chain of human Bruton's Tyrosine Kinase (BTK), BTK (gene 695) (Q06187 whole entry, looked up): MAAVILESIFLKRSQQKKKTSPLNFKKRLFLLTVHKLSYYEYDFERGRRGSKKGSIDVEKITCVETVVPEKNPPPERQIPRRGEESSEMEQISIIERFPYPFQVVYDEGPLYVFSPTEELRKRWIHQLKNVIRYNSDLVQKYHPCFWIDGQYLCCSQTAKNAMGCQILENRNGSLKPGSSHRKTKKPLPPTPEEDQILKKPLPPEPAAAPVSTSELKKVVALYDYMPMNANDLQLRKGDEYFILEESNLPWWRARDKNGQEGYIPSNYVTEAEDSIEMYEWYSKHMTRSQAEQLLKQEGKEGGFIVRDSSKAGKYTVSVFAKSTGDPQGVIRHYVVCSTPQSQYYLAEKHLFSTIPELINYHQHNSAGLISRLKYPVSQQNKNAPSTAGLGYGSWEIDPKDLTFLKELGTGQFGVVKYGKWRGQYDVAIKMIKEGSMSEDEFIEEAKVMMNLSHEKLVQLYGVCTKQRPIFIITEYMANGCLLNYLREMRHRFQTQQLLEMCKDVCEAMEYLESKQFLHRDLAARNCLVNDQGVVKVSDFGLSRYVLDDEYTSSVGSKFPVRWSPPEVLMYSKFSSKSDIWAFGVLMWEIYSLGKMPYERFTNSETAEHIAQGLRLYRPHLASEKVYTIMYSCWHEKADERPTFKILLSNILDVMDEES

Turning to `COCCO`, the compound was classed as inactive. `S=C([S-])NCCNC(=S)[S-].[Mn+2]`: the AC50 (in general, the concentration at which the activity in the assay is half-maximal) is 45.5 µM (active).
